# Measured values published in PubChem BioAssay (EPA / NIEHS).
# The source made the active and inactive calls. The calls were made as follows: active = hit-call score of the fitted dose curve at least 0.9, where 1 is the maximum; inactive = score below 0.9.
# Columns and labels:
# [1] = APR_HepG2_NuclearSize_72hr: Apredica 72-hour HepG2 Assay for Nuclear Size (AID 2282925); details: high-content imaging, actives raise or lower the signal
# How it was run: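 HepG2; cpd 0.39–200 uM, 10 conc, duplicate; 72 h; DMSO 0.5% v/v; fix 3.7% formaldehyde 30 min RT; Triton permeabilization; Hoechst 2 ug/mL; HCS imaging 20x; nuclear diameter; gain/loss fit vs DMSO.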
# [2] = ATG_CRE_CIS: Attagene CIS-FACTORIAL HepG2 Assay for human cAMP Responsive Element (CRE) binding protein 3 (AID 2282926); details: HepG2 CRE cis-reporter, Attagene multiplexed mRNA; actives raise or lower the signal
# How it was run: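 HepG2 cells transiently transfected with a multiplexed reporter library (CRE-driven unit among them) were dosed for 24 h. Reporter mRNA was quantified by RT-PCR, fluorescent labelling, HpaI digestion and capillary electrophoresis, with bidirectional fitting against DMSO baseline.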
# [3] = biological target: CCAAT/enhancer-binding protein beta (Homo sapiens) (UniProt P17676); assay: ATG_C_EBP_CIS: Attagene CIS-FACTORIAL HepG2 Assay for human CCAAT/Enhancer Binding Protein (C/EBP) beta (AID 2282927); details: HepG2 Attagene cis-factorial transcription factor reporter; actives raise or lower the signal
# Chain of CCAAT/enhancer-binding protein beta (Homo sapiens) (P17676 whole entry, looked up): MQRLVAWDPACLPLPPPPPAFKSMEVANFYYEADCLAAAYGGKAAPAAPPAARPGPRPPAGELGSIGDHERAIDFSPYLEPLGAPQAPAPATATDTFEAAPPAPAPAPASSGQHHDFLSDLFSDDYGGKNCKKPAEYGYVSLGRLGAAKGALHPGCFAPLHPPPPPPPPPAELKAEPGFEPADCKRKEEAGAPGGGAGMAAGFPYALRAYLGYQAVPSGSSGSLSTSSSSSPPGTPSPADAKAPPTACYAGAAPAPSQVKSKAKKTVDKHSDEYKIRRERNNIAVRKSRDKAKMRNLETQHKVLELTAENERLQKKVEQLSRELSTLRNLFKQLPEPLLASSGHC
# How it was run: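 Endogenous transcription factor activity in human liver HepG2 cells is inferred from induction of a CEBPB-linked reporter mRNA. Exposure lasts 24 h; activity is fitted in both directions relative to DMSO.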
# [4] = ATG_CMV_CIS: Attagene CIS-FACTORIAL HepG2 Assay for human CMV (Internal Marker) (AID 2282928); details: HepG2 CMV promoter reporter, transcription factor profiling; actives raise or lower the signal;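 also: endpoint acts as a background internal control marker rather than a target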
# How it was run: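 After transient transfection of HepG2 with reporter transcription units driven by cis-regulatory promoters, cells receive test chemical for 24 h. Labeled reporter amplicons, digested with HpaI, are sized and quantified by capillary electrophoresis against DMSO.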
# [5] = ATG_DR4_LXR_CIS: Attagene CIS-FACTORIAL HepG2 Assay for human Liver X Receptor (LXR), DR4 submotif (AID 2282929); details: HepG2 Attagene DR4 cis-reporter, mRNA transcription; actives raise or lower the signal
# How it was run: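 HepG2, transient MRTU transfection, cis-element (DR4) promoter; 24 h compound exposure; total RNA → oligo(dT) RT → PCR → 6-FAM primer extension → HpaI cut → CE. Gain/loss vs DMSO, bidirectional fit.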
# [6] = biological target: Aryl hydrocarbon receptor (Homo sapiens) (UniProt P35869); assay: ATG_Ahr_CIS: Attagene CIS-FACTORIAL HepG2 Assay for human Aryl Hydrocarbon Receptor (Ahr) (AID 2282930); details: HepG2 AhR cis-factorial reporter transcription; actives raise or lower the signal
# Chain of Aryl hydrocarbon receptor (Homo sapiens) (P35869 whole entry, looked up): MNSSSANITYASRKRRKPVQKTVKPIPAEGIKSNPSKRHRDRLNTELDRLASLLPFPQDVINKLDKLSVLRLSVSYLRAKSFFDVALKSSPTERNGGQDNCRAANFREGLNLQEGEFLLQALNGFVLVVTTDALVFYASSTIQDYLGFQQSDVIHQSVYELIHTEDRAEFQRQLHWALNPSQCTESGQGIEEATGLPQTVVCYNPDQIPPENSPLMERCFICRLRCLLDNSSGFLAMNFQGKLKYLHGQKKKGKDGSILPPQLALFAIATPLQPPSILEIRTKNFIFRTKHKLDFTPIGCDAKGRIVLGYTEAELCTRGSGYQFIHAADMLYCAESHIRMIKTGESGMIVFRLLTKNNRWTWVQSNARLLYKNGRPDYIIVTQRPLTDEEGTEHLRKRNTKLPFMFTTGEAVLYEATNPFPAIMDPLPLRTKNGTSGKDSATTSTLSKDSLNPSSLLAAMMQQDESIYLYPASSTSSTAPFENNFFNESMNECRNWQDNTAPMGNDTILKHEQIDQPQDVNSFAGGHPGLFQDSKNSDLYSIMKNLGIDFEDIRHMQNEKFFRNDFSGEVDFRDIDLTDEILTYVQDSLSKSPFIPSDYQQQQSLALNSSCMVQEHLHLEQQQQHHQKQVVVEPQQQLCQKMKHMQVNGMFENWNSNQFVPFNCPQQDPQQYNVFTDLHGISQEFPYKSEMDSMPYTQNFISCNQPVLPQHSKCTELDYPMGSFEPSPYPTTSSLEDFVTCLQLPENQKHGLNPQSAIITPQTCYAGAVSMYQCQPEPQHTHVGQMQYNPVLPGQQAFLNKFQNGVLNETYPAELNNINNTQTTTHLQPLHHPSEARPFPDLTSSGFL
# How it was run: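 Transient MRTU transfection of HepG2 → 24 h compound exposure → total RNA, oligo(dT) RT → PCR, 6-FAM extension, HpaI cut → CE fluorescence. DMSO = baseline; bidirectional curve fit.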
# [7] = ATG_AP_1_CIS: Attagene CIS-FACTORIAL HepG2 Assay for human Activator Protein 1 (AP-1) (AID 2282931); details: HepG2 Attagene cis-factorial AP-1 reporter mRNA; actives raise or lower the signal
# How it was run: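 Transient MRTU transfection of HepG2 → 24 h chemical treatment → RNA isolation, RT-PCR, 6-FAM labelling, HpaI digest → capillary electrophoresis. Fit: bidirectional, DMSO negative control.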
# [8] = ATG_AP_2_CIS: Attagene CIS-FACTORIAL HepG2 Assay for human Activator Protein 2 (AP-2) (AID 2282932); details: HepG2 AP-2 cis-reporter, Attagene transcription factor profiling; actives raise or lower the signal
# How it was run: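 Step one: transient transfection of HepG2 with reporter transcription units. Step two: 24 h chemical exposure. Step three: RNA extraction, RT-PCR, labelled fragment analysis by capillary electrophoresis; DMSO serves as baseline.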
# [9] = ATG_BRE_CIS: Attagene CIS-FACTORIAL HepG2 Assay for human Bone Morphogenetic Protein (BMP) Response Element (BRE) (AID 2282933); details: HepG2 BMP response element reporter, Attagene transcription factor profiling; actives raise or lower the signal
# How it was run: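 After a 24 h chemical treatment, transiently transfected HepG2 cells were lysed for RNA; reporter transcripts were quantified by fluorescent RT-PCR and capillary electrophoresis, normalised to DMSO.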
# [10] = biological target: Retinoic acid receptor alpha (Homo sapiens) (UniProt P10276); assay: ATG_DR5_RAR_CIS: Attagene CIS-FACTORIAL HepG2 Assay for human Retinoic Acid Receptor Alpha (RARE), DR5 submotif (AID 2282934); details: HepG2 Attagene cis-factorial RARE DR5 reporter, mRNA; actives raise or lower the signal
# Chain of Retinoic acid receptor alpha (Homo sapiens) (P10276 whole entry, looked up): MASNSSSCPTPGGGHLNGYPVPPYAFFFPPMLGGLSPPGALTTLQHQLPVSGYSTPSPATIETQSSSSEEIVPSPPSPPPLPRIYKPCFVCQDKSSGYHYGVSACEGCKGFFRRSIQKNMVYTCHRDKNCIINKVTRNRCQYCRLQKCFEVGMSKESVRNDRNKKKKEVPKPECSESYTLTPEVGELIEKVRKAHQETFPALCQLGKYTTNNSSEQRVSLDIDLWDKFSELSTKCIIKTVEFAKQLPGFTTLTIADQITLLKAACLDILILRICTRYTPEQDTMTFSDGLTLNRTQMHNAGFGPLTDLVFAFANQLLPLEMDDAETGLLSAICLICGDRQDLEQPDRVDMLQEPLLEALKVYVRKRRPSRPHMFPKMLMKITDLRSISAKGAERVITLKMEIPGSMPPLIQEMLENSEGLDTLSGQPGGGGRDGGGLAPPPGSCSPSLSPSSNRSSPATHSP
# How it was run: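 Transient MRTU transfection of HepG2; 24 h compound treatment; TriZol RNA, oligo(dT) RT, PCR, FAM labelling, capillary electrophoresis. Bidirectional fit vs DMSO. Endogenous TF activity at DR5 RARE.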
# [11] = biological target: Transcription factor E2F1 (Homo sapiens) (UniProt Q01094); assay: ATG_E2F_CIS: Attagene CIS-FACTORIAL HepG2 Assay for human E2F Transcription Factor 1 (AID 2282935); details: HepG2 Attagene cis-reporter, E2F reporter RNA transcripts; actives raise or lower the signal
# Chain of Transcription factor E2F1 (Homo sapiens) (Q01094 whole entry, looked up): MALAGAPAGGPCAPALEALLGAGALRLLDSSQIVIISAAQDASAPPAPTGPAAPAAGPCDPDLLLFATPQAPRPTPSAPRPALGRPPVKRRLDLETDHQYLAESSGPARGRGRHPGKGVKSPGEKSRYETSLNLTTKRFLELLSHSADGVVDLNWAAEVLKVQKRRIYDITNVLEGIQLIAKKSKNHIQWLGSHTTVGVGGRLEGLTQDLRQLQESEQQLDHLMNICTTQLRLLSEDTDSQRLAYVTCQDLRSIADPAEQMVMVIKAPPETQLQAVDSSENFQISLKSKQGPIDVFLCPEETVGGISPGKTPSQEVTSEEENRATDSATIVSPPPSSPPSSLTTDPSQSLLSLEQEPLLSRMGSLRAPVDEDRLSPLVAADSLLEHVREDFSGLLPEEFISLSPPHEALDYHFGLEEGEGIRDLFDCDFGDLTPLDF
# How it was run: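 Total RNA from 24 h-treated, reporter-transfected HepG2 cells undergoes DNase I treatment, oligo(dT) reverse transcription, PCR and 6-FAM primer extension before capillary electrophoresis.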
# [12] = ATG_E_Box_CIS: Attagene CIS-FACTORIAL HepG2 Assay for human Enhancer Box (E-box) (AID 2282936); details: HepG2 E-box cis-reporter transcription, actives raise or lower the signal
# How it was run: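 DMSO served as negative control and baseline for bidirectional fitting. Human hepatoma HepG2 cells, transiently transfected with cis-reporter constructs, were dosed 24 h; reporter mRNA read by RT-PCR and capillary electrophoresis.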
# [13] = ATG_M_61_CIS: Attagene CIS-FACTORIAL HepG2 Assay for M61 Transcription Factor (Internal Marker) (AID 2282937); details: HepG2 Attagene CIS-FACTORIAL M61 internal marker reporter; actives raise or lower the signal
# How it was run: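 Human liver HepG2, transient MRTU transfection (cis promoter elements), 24 h compound. Total RNA → oligo(dT) RT → PCR → FAM label → HpaI → CE. Internal background marker; bidirectional fitting, DMSO = baseline.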
# [14] = ATG_EGR_CIS: Attagene CIS-FACTORIAL HepG2 Assay for human Early Growth Response 1 (EGR1) (AID 2282938); details: HepG2 Attagene CIS-FACTORIAL EGR reporter mRNA; actives raise or lower the signal
# How it was run: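 Transient transfection of human HepG2 with multiple cis-regulated reporter units, chemical exposure 24 h, total RNA isolated. Reverse transcription, PCR, fluorescent labelling and capillary electrophoresis quantify reporter transcripts; activity fitted bidirectionally against DMSO.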
# [15] = ATG_M_19_CIS: Attagene CIS-FACTORIAL HepG2 Assay for M19 Transcription Factor (Internal Marker) (AID 2282939); details: HepG2 Attagene CIS-FACTORIAL M19 internal marker reporter; actives raise or lower the signal
# How it was run: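 In this multiplexed cell assay, transiently transfected HepG2 reporter units report endogenous transcription-factor activity; after 24 hours of treatment, labelled reporter cDNA fragments are quantified by capillary electrophoresis and fitted bidirectionally against DMSO.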
# [16] = ATG_ERE_CIS: Attagene CIS-FACTORIAL HepG2 Assay for Estrogen Response Element (ERE) (AID 2282940); details: HepG2 ERE cis-reporter, Attagene RNA transcript; actives raise or lower the signal
# How it was run: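 Measuring endogenous transcription factor output, the assay doses transfected HepG2 cells for 24 hours and quantifies reporter transcripts by fluorescent RT-PCR and capillary electrophoresis, with DMSO as baseline.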
# [17] = ATG_Ets_CIS: Attagene CIS-FACTORIAL HepG2 Assay for human Erythroblast Transformation Specific (ETS) (AID 2282941); details: HepG2 ETS cis-reporter transcription, actives raise or lower the signal
# How it was run: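 Human HepG2 hepatoma cells were transiently transfected with promoter-driven reporter constructs and treated for 24 hours. Reporter transcripts were quantified by RT-PCR with fluorescent primer extension; bidirectional curve fitting used DMSO as reference.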
# [18] = biological target: Hepatocyte nuclear factor 3-beta (Homo sapiens) (UniProt Q9Y261); assay: ATG_FoxA2_CIS: Attagene CIS-FACTORIAL HepG2 Assay for human Forkhead box A2 (FOXA2) (AID 2282942); details: HepG2 cis-reporter transcription factor activity, 24 h; actives raise or lower the signal
# Chain of Hepatocyte nuclear factor 3-beta (Homo sapiens) (Q9Y261 whole entry, looked up): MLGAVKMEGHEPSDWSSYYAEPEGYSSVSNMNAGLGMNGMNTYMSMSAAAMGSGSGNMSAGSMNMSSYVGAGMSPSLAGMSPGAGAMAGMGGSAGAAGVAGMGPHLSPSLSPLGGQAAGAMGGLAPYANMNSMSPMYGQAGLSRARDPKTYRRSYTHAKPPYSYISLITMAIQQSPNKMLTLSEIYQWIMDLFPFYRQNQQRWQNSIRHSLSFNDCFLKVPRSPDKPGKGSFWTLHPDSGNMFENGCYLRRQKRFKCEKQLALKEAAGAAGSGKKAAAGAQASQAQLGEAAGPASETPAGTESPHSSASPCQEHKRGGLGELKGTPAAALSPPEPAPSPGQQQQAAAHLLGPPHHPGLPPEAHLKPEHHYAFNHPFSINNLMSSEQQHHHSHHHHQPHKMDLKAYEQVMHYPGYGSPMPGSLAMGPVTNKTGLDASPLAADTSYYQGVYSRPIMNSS
# How it was run: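 Transient MRTU transfection of HepG2 liver cells; 24 h treatment; total RNA → oligo(dT) RT → PCR → FAM primer extension → HpaI cut → CE. Bidirectional fit vs DMSO.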
# [19] = ATG_FoxO_CIS: Attagene CIS-FACTORIAL HepG2 Assay for human Forkhead box O (FoxO) (AID 2282943); details: HepG2 Attagene cis-reporter, FoxO element, mRNA; actives raise or lower the signal
# How it was run: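 HepG2, transient MRTU transfection (cis element, endogenous TFs). Dose 24 h. TriZol RNA → oligo(dT) RT → PCR → 6-FAM primer extension → HpaI cut → CE. Gain/loss vs DMSO.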
# [20] = ATG_GATA_CIS: Attagene CIS-FACTORIAL HepG2 Assay for human GATA Binding Protein (AID 2282944); details: HepG2 GATA cis-element reporter, Attagene multiplex mRNA; actives raise or lower the signal
# How it was run: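 Measures endogenous transcription factor-driven reporter mRNA in HepG2 cells transiently carrying cis-regulated constructs. 24 h dosing; RNA via oligo(dT) reverse transcription, PCR, HpaI digestion, capillary electrophoresis; fitted relative to DMSO.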
structure (smiles),measurement,setting,value
COc1cc(Cl)c(OC)cc1Cl,outcome,[1],inactive
same,outcome,[2],inactive
same,outcome,[3],inactive
same,outcome,[4],inactive
same,outcome,[5],inactive
same,outcome,[6],inactive
same,outcome,[7],inactive
same,outcome,[8],inactive
same,outcome,[9],inactive
same,outcome,[10],inactive
same,outcome,[11],inactive
same,outcome,[12],inactive
same,outcome,[13],inactive
same,outcome,[14],inactive
same,outcome,[15],inactive
same,outcome,[16],inactive
same,outcome,[17],inactive
same,outcome,[18],inactive
same,outcome,[19],inactive
same,outcome,[20],inactive
CCOc1nc(C(Cl)(Cl)Cl)ns1,outcome,[1],inactive
same,AC50,[2],20.8 µM (active)
same,outcome,[3],inactive
same,outcome,[4],inactive
same,outcome,[5],inactive
same,outcome,[6],inactive
same,outcome,[7],inactive
same,outcome,[8],inactive
same,AC50,[9],24.6 µM (active)
same,outcome,[11],inactive
same,outcome,[12],inactive
same,outcome,[13],inactive
same,outcome,[14],inactive
same,outcome,[15],inactive
same,outcome,[16],inactive
same,outcome,[17],inactive
same,outcome,[18],inactive
same,outcome,[19],inactive
same,outcome,[20],inactive
C=CCOC(=O)C(C)(C)OC(=O)c1cc(-n2c(=O)cc(C(F)(F)F)n(C)c2=O)ccc1Cl,outcome,[1],inactive
same,AC50,[2],13.3 µM (active)
same,outcome,[3],inactive
same,outcome,[4],inactive
same,outcome,[5],inactive
same,outcome,[6],inactive
same,outcome,[7],inactive
same,outcome,[8],inactive
same,outcome,[9],inactive
same,outcome,[11],inactive
same,outcome,[12],inactive
same,outcome,[13],inactive
same,outcome,[14],inactive
same,outcome,[15],inactive
same,outcome,[16],inactive
same,outcome,[17],inactive
same,outcome,[18],inactive
same,outcome,[19],inactive
same,outcome,[20],inactive
COC(=O)NC(=S)Nc1ccccc1NC(=S)NC(=O)OC,outcome,[1],inactive
same,AC50,[2],29 µM (active)
same,AC50,[3],28.7 µM (active)
same,outcome,[4],inactive
same,outcome,[5],inactive
same,AC50,[6],73.9 µM (active)
same,outcome,[7],inactive
same,outcome,[8],inactive
same,AC50,[9],26.3 µM (active)
same,outcome,[11],inactive
same,outcome,[12],inactive
same,outcome,[13],inactive
same,outcome,[14],inactive
same,outcome,[15],inactive
same,outcome,[16],inactive
same,outcome,[17],inactive
same,outcome,[18],inactive
same,outcome,[19],inactive
same,outcome,[20],inactive
Cc1nc(N(C)C)nc(OC(=O)N(C)C)c1C,outcome,[1],inactive
same,outcome,[2],inactive
same,outcome,[3],inactive
same,outcome,[4],inactive
same,outcome,[5],inactive
same,outcome,[6],inactive
same,outcome,[8],inactive
same,outcome,[9],inactive
same,outcome,[11],inactive
same,outcome,[12],inactive
same,outcome,[13],inactive
same,outcome,[14],inactive
same,outcome,[15],inactive
same,outcome,[16],inactive
same,outcome,[17],inactive
same,outcome,[18],inactive
same,outcome,[19],inactive
same,outcome,[20],inactive
